# In PMC5515408, “Sequence-specific DNA binding by MYC/MAX to low-affinity non-E-box motifs”:
# In all, about 5,000 sequences were measured (“log2 normalized fluorescence”: median about 0.089, highest 2% from about 0.81 on). Only a selection was taken, and the highest values are over-represented in it overall.
# Target: MYC (p64);MAX (p21), in MYC:MAX (human;human, UniProt P01106-1;P61244-2 1-439;1-151, |)
# Assay: protein-binding microarray (anti-MAX antibody); PBM: 15 mM Tris-HCl pH 7.5, 100 mM KCl, 0.075% NP40, 7.5 mM beta-mercaptoethanol, 375 ng/ul BSA, 8 ng/ul poly(dA-dT):(dA-dT), 550 ng complex, 60 min, room tempe; high values mean tight binding
# Conditions: protein: recombinant;recombinant; tags: 6xHis;6xHis; copies: 1;1; label: 3' end of printed strand (linker) attached to glass slide; dsDNA, one strand shown
# Outline: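 A custom Agilent glass array held ~5000 unique 12-nt sequences in triplicate spots, made double-stranded by primer extension. His-tagged human MYC:MAX or MAX:MAX dimers (550 ng, produced in E. coli) were applied for 60 min at room temperature in Tris-KCl buffer, pH 7.5, with NP40, BSA and poly(dA-dT) competitor. Anti-MAX and secondary antibodies detected bound protein, with scanning at 543 nm, and binding is given as log2 normalized fluorescence.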
# MYC (p64);MAX (p21), in MYC:MAX, sequence (P01106 16-454, chain 1 of 2): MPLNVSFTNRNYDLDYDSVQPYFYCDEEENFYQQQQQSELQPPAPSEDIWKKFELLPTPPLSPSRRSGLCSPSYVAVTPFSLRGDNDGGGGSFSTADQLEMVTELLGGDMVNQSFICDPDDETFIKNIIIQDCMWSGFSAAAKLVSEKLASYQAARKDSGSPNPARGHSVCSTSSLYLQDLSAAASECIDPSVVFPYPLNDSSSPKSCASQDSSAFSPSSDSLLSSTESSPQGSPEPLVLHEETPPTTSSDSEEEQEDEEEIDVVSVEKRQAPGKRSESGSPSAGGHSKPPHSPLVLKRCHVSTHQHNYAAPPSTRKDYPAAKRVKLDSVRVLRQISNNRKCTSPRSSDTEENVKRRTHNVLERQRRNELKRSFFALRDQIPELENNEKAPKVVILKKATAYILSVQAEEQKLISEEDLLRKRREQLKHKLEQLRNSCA
# MYC (p64);MAX (p21), in MYC:MAX, sequence (P61244 other isoform, or with tags, fused parts or gaps |, chain 2 of 2): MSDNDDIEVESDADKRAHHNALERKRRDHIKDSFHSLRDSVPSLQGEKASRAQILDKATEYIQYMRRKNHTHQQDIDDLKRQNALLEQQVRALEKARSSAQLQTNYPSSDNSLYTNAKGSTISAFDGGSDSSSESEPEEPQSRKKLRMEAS
row,Sequence,binding signal
1,CCGGCTGACCATTGGTATTAATAGCTAAGATTACTATATCGACG,0.0788 log2 normalized fluorescence
2,CCGGCTGACACGCGGTCTTAATAGCTAAGATTACTATATCGACG,1.03 log2 normalized fluorescence
3,CCGGCTGGCACGTGGTGTTAATAGCTAAGATTACTATATCGACG,0.954 log2 normalized fluorescence
4,CCGGCTGAACATGGGTATTAATAGCTAAGATTACTATATCGACG,0.288 log2 normalized fluorescence
5,CCGGCCAACACGTGGTATTAATAGCTAAGATTACTATATCGACG,0.937 log2 normalized fluorescence
6,CCGGCAGACACGCGGTCTTAATAGCTAAGATTACTATATCGACG,0.8 log2 normalized fluorescence
7,CCGGCTGACACGTGTAGTTAATAGCTAAGATTACTATATCGACG,0.834 log2 normalized fluorescence
8,CCGGCCCCCACGTGGTATTAATAGCTAAGATTACTATATCGACG,0.854 log2 normalized fluorescence
9,CCGGCAAACACGTGGTATTAATAGCTAAGATTACTATATCGACG,1.02 log2 normalized fluorescence
10,CCGGCTGACCTATGGTATTAATAGCTAAGATTACTATATCGACG,0.108 log2 normalized fluorescence
11,CCGGCGGACAGGTGGGATTAATAGCTAAGATTACTATATCGACG,0.375 log2 normalized fluorescence
12,CCGGCTAATACGTGGTATTAATAGCTAAGATTACTATATCGACG,0.38 log2 normalized fluorescence
13,CCGGCTGACTCGTGCTGTTAATAGCTAAGATTACTATATCGACG,0.41 log2 normalized fluorescence
14,CCGGCAGACATGGGGTATTAATAGCTAAGATTACTATATCGACG,0.458 log2 normalized fluorescence
15,CCGGCTGACACGTGAGATTAATAGCTAAGATTACTATATCGACG,0.826 log2 normalized fluorescence
16,CCGGCTGACTACATGTATTAATAGCTAAGATTACTATATCGACG,0.419 log2 normalized fluorescence
17,CCGGCGGACACGTCGTATTAATAGCTAAGATTACTATATCGACG,0.287 log2 normalized fluorescence
18,CCGGCTGAGGTCGCGTATTAATAGCTAAGATTACTATATCGACG,0.0221 log2 normalized fluorescence
19,CCGGCAGCTACGTGGTATTAATAGCTAAGATTACTATATCGACG,0.389 log2 normalized fluorescence

row,Sequence,binding signal
1,CCGGCTGAACTCGCGTATTAATAGCTAAGATTACTATATCGACG,0.276 log2 normalized fluorescence
2,CCGGCTGAGGTGACGTATTAATAGCTAAGATTACTATATCGACG,0.0346 log2 normalized fluorescence
3,CCGGCTAACACGCGGTCTTAATAGCTAAGATTACTATATCGACG,0.739 log2 normalized fluorescence
4,CCGGCTGAGAGGCCGTATTAATAGCTAAGATTACTATATCGACG,0.0066 log2 normalized fluorescence
5,CCGGCTAACACATGGTATTAATAGCTAAGATTACTATATCGACG,0.6 log2 normalized fluorescence
6,CCGGCCGACACGTTGTATTAATAGCTAAGATTACTATATCGACG,0.656 log2 normalized fluorescence
7,CCGGCTGAGGACGAGTATTAATAGCTAAGATTACTATATCGACG,-0.00251 log2 normalized fluorescence
8,CCGGCTGACACGTGCGATTAATAGCTAAGATTACTATATCGACG,0.786 log2 normalized fluorescence
9,CCGGCTGACATGTGGTTTTAATAGCTAAGATTACTATATCGACG,0.359 log2 normalized fluorescence
10,CCGGCTGAAATAGTGTATTAATAGCTAAGATTACTATATCGACG,0.0457 log2 normalized fluorescence
11,CCGGCCGACATGTGGTATTAATAGCTAAGATTACTATATCGACG,0.663 log2 normalized fluorescence
12,CCGGCTGCCATGTGGGATTAATAGCTAAGATTACTATATCGACG,0.899 log2 normalized fluorescence
13,CCGGCTGAACACACGTATTAATAGCTAAGATTACTATATCGACG,0.419 log2 normalized fluorescence
14,CCGGCTTTCACATGGTATTAATAGCTAAGATTACTATATCGACG,0.504 log2 normalized fluorescence
15,CCGGCTGAAAGAATGTATTAATAGCTAAGATTACTATATCGACG,0.0901 log2 normalized fluorescence
16,CCGGCTGACACGTGAATTTAATAGCTAAGATTACTATATCGACG,0.712 log2 normalized fluorescence
17,CCGGCCTTCACGTGGTATTAATAGCTAAGATTACTATATCGACG,0.765 log2 normalized fluorescence
18,CCGGCTGACGTTGTGTATTAATAGCTAAGATTACTATATCGACG,0.16 log2 normalized fluorescence
19,CCGGCGTTCACGTGGTATTAATAGCTAAGATTACTATATCGACG,0.664 log2 normalized fluorescence

row,Sequence,binding signal
1,CCGGCTGAGTGAGGGTATTAATAGCTAAGATTACTATATCGACG,0.097 log2 normalized fluorescence
2,CCGGCTTACACGTGGTGTTAATAGCTAAGATTACTATATCGACG,0.827 log2 normalized fluorescence
3,CCGGCGGGCACGTGGTATTAATAGCTAAGATTACTATATCGACG,0.738 log2 normalized fluorescence
4,CCGGCTGACACGGCGTATTAATAGCTAAGATTACTATATCGACG,0.188 log2 normalized fluorescence
5,CCGGCCGACACGTGGAATTAATAGCTAAGATTACTATATCGACG,0.832 log2 normalized fluorescence
6,CCGGCTGACACGTGATATTAATAGCTAAGATTACTATATCGACG,0.522 log2 normalized fluorescence
7,CCGGCTGTCACGTGGAATTAATAGCTAAGATTACTATATCGACG,0.766 log2 normalized fluorescence
8,CCGGCTGAAAAGCGGTATTAATAGCTAAGATTACTATATCGACG,0.0993 log2 normalized fluorescence
9,CCGGCAGACACATGGTATTAATAGCTAAGATTACTATATCGACG,0.834 log2 normalized fluorescence
10,CCGGCTGATGAGACGTATTAATAGCTAAGATTACTATATCGACG,-0.0198 log2 normalized fluorescence
11,CCGGCAGACACGTGTTATTAATAGCTAAGATTACTATATCGACG,0.993 log2 normalized fluorescence
12,CCGGCTGGCACGTGGTTTTAATAGCTAAGATTACTATATCGACG,0.67 log2 normalized fluorescence
13,CCGGCTGTCACGTGCTATTAATAGCTAAGATTACTATATCGACG,0.591 log2 normalized fluorescence
14,CCGGCTGACTGGTCGTATTAATAGCTAAGATTACTATATCGACG,0.229 log2 normalized fluorescence
15,CCGGCTGACACGTGGGTTTAATAGCTAAGATTACTATATCGACG,0.725 log2 normalized fluorescence
16,CCGGCTGAGTACCTGTATTAATAGCTAAGATTACTATATCGACG,0.076 log2 normalized fluorescence
17,CCGGCGCCCACGTGGTATTAATAGCTAAGATTACTATATCGACG,0.862 log2 normalized fluorescence
18,CCGGCCTGCACGTGGTATTAATAGCTAAGATTACTATATCGACG,0.875 log2 normalized fluorescence
